Source: PubChem
EWS-Fli inh: EWS/Fli-driven NR0B1 reporter inhibitors, primary screen, A673 cells, NR0B1 luciferase, luminescence, MLPCN library; inhibition, % at 12.6 µM; 0.67% of 350,000 active; viability-normalised;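 active means mean inhibition of at least 50% after viability correction, with every replicate also passing that limit; inconclusive means mean reaches 50% but only one of two replicates passes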;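 further: firefly luciferase signal divided by Alamar Blue viability fluorescence both relative to DMSO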
TRPM1 prom inh: inhibitors of MITF-dependent TRPM1 promoter reporter, primary screen, cell-based, SK-MEL-5, single point, luciferase; SK-MEL-5 TRPM1 promoter luciferase, 24 h; inhibition, % at 12.5 µM; 0.83% of 330,000 active;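 active means mean inhibition across replicates of 60% or more, whatever share of single replicates reaches that level; inconclusive means some that reach 60%, reason not given; inactive means mean inhibition across replicates below 60%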
LGR2 inh: inhibitors of bursicon-induced LGR2 CRE-luciferase signal, primary screen, cell-based, HEK293, CRE-luciferase reporter, bursicon stimulation. bursicon-stimulated, 4 h. inhibition, % at 9.99 µM. 0.35% of 380,000 active. Drosophila bursicon receptor LGR2 (rickets);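 active means drop in luminescence signal, shown as inhibition above about 50% in the replicate tests, limit read from the data, passing the limit was not always enough; inconclusive means probably only some replicates passing the limit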;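 further: agonist challenge used bursicon conditioned medium at about half maximal strength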
EBV LMP1 NFkB: EBV LMP1-driven NF-kappaB luciferase reporter inhibitors, primary screen, cell-based, luminescence, single point; LMP1-induced NF-kappaB luciferase reporter cells; inhibition, % at 12.5 µM; 0.69% of 350,000 active; in the data active means inhibition above about 41%; inconclusive means no clear call, values can overlap the other calls;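 further: 0% = neutral control wells and 100% = reference inhibitor control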
Shn3 inh set2: reduction of Shn3 3'UTR firefly luciferase signal, primary screen, Schnurri-3 inhibitor project, cell-based, Clone20 osteoblasts, set 2. Clone20 osteoblast Shn3 3'UTR firefly luciferase, 24 h. 0.52% of 360,000 active. inhibition, % at 12.5 µM;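 active means mean inhibition of at least 75% with every replicate also reaching 75%; inconclusive means mean inhibition at least 75% but some replicate below; inactive means mean inhibition below 75%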;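 further: 0% = median of neutral control wells and 100% = pilot-screen positive control compound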
PAX8 reporter: inhibitors of PAX8-driven TPO luciferase reporter, primary screen, RMG-I cells, single concentration. SteadyGlo, 24 h. inhibition, % at 12.6 µM. AID 652154, 2013. 1.2% of 360,000 active;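 active means mean replicate inhibition at least 60% with every replicate also reaching 60%; inconclusive means only one of the two criteria is met; inactive means mean below 60% and not all replicates reaching 60%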;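 further: luciferase light reporting Pax8 driven TPO promoter activity; plate controls were median of neutral control wells for no effect and mitoxantrone controls for full effect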
Numbers without * were called inactive; ? = inconclusive; · = no result given. Only some compounds are listed: those with a hit (about 2.2% of all), similar ones and a draw of the others.

SMILES | EWS-Fli inh | TRPM1 prom inh | LGR2 inh | EBV LMP1 NFkB | Shn3 inh set2 | PAX8 reporter
CCOC(=O)c1c(CN2CCN(C)CC2)n(-c2ccccc2)c2cc(Br)c(O)cc12 | 18.5 | 30.2 | 1.6 | -24.5 | 17.4 | -19.0
C[C@@H]1CN([C@H](C)CO)S(=O)(=O)c2ccc(C#CCN(C)C)cc2O[C@H]1CN(C)Cc1ccc(F)cc1 | 23.6 | · | -12.1 | · | · | ·
COc1ccc(-c2cccc(-c3nc(C(=O)NCC(F)(F)F)cc4c3[C@H](CCO)N([S@@](=O)C(C)(C)C)C4)c2)cc1 | 7.8 | · | 31.3 | · | · | -8.0
Cc1noc(C)c1NC(=O)N(C)C[C@@H]1OCCCC[C@@H](C)Oc2ccc(NC(=O)c3ccccc3)cc2C(=O)N([C@@H](C)CO)C[C@H]1C | 0.3 | · | -0.1 | · | · | -14.3
COc1ccccc1CNc1ncc(-c2ccc(F)cc2)n1C | -4.3 | -7.7 | -9.5 | 3.5 | 0.2 | 1.2
COc1cc(-c2cnc3c(NC=O)cc(-c4ccc(C)cc4)cn23)cc(OC)c1OC | 44.2 | · | -42.7 | · | 11.2 | 90.1*
C[C@@H]1CCCCO[C@@H](CN(C)Cc2ccc(C(=O)O)cc2)[C@@H](C)CN([C@@H](C)CO)C(=O)c2cc(NC(=O)Cc3ccccc3)ccc2O1 | 44.8 | · | -7.8 | · | · | -24.1
Cc1ccc(S(=O)(=O)Nc2ccc3c(c2)C(=O)N([C@@H](C)CO)C[C@H](C)[C@H](CN(C)Cc2ccc(C(F)(F)F)cc2)OCCCC[C@@H](C)O3)cc1 | 9.4 | · | 14.5 | · | · | 102.3*
CCc1cc(C(=O)Nc2ncccc2O)sc1C | · | -3.6 | 31.5 | 46.7* | -15.3 | -7.2
C[C@H](CO)N1C[C@H](C)[C@H](CN(C)S(=O)(=O)c2ccc(Cl)cc2)Oc2c(NC(=O)Nc3cccc4ccccc34)cccc2C1=O | -7.3 | · | 0.3 | · | · | ·
O=C(c1ccccc1F)N1CC(=O)N2[C@H](C1)[C@@H](c1ccc(-c3cccnc3)cc1)[C@@H]2CO | 12.3 | · | 7.1 | · | · | 4.7
C[C@@H]1CN([C@@H](C)CO)C(=O)c2cc(NC(=O)Cc3ccccc3)ccc2O[C@H]1CN(C)S(=O)(=O)c1cccs1 | -4.6 | · | -3.8 | · | · | ·
COc1ccc(NC(=O)c2cc3c(CO)cnc(C)c3oc2=Nc2cccc(F)c2)c(OC)c1 | -4.1 | 10.9 | -4.4 | 46.8* | -12.3 | 10.0
CCc1ccc(-c2cc(C)no2)cc1S(=O)(=O)NCCCN1CCN(c2ccccc2)CC1 | 9.3 | 17.8 | 8.3 | 3.0 | 56.6 | 60.7*
Cc1cccc(S(=O)(=O)N2CC[C@H]3[C@@H](CO)N(C)c4ccc(-c5cccc(C#N)c5)cc4[C@H]32)c1 | 8.8 | · | 2.9 | · | · | 50.9
Cc1ccc(-c2cc(NC=O)c3ncc(-c4cnn(C)c4)n3c2)cc1 | 56.5* | · | -14.3 | · | 21.2 | 34.5
C[C@@H]1CCCCO[C@@H](CN(C)S(=O)(=O)c2ccc(F)cc2)[C@@H](C)CN([C@H](C)CO)C(=O)c2cc(NC(=O)CCC(F)(F)F)ccc2O1 | 1.4 | · | 6.5 | · | · | -4.5
CC(C)NC(=O)N(C)C[C@@H]1Oc2ccc(NC(=O)Nc3ccccc3)cc2CC(=O)N([C@@H](C)CO)C[C@H]1C | -7.4 | · | 4.5 | · | · | 5.2
CO[C@H]1CN(C)C(=O)c2cc(NC(=O)Nc3ccc(Cl)cc3)ccc2OC[C@H](C)N(C)C[C@H]1C | 19.6 | · | 19.6 | · | · | 12.0
CCCOc1ccc(Br)cc1/C=N/NC(=O)c1cc(OC)c(OC)c(OC)c1 | · | 8.9 | -2.8 | 2.2 | -1.1 | 14.4
Cc1ccc(/C=C/C(=O)c2c(C)nc3ccccn23)cc1 | · | -10.4 | · | -17.5 | 9.3 | ·
O=C(Nc1cc(S(=O)(=O)N2CCCCC2)ccc1Cl)c1ccccc1NS(=O)(=O)c1ccc(F)cc1 | 24.3 | 14.5 | 47.2 | 27.7 | 71.5 | 93.2*
CCCC(=O)Nc1ccc2c(c1)OC[C@@H](C)N(C(=O)C1CCCC1)C[C@@H](C)[C@@H](OC)CN(C)C2=O | 3.4 | · | -16.2 | · | · | ·
CC(C)(C)c1cc(C(=O)N/N=C/c2ccccc2O)n(-c2ccccc2)n1 | · | 47.6 | 32.4 | 9.3 | 91.4* | -12.3
O=C(/C=C\c1ccccc1)NCC(=O)N/N=C/c1ccc(O)cc1O | · | 67.3* | · | -4.6 | -10.6 | ·
SMILES | EWS-Fli inh | TRPM1 prom inh | LGR2 inh | EBV LMP1 NFkB | Shn3 inh set2 | PAX8 reporter
CCN1CCN(Cc2ccc(NC(=O)c3cc(NC(=O)c4ccno4)cc(OC)c3)cc2C(F)(F)F)CC1 | 27.3 | -4.4 | 7.7 | 1.0 | 2.7 | -9.9
c1ccc(-c2c[n+]3c(n2-c2ccccc2)CCC3)cc1 | 19.8 | 16.8 | -0.1 | 10.6 | 52.8 | 9.8
COc1ccc(CN(C)C[C@@H]2OCCCC[C@H](C)Oc3ccc(NC(=O)Nc4ccc(C(F)(F)F)cc4)cc3C(=O)N([C@@H](C)CO)C[C@@H]2C)cc1 | 82.9* | · | · | · | · | -26.1
C[C@H]1CN([C@@H](C)CO)S(=O)(=O)c2ccc(C#Cc3cccc(F)c3)cc2O[C@H]1CN(C)CC1CC1 | -13.7 | · | 7.0 | · | · | 65.2*
C[C@@H]1CN([C@@H](C)CO)C(=O)c2cc(NC(=O)CCCN(C)C)ccc2O[C@@H]1CN(C)C(=O)NC1CCCCC1 | · | · | 9.2 | · | · | -14.2
COCCN(C(=O)COC(=O)/C=C/c1ccc(Cl)c(Cl)c1)c1c(N)n(Cc2ccccc2)c(=O)[nH]c1=O | 15.7 | 11.8 | 14.0 | 11.0 | 12.3 | 7.7
CCC(=O)OCCNc1cc(Sc2nccn2C)c2nonc2c1[N+](=O)[O-] | · | 92.2* | 19.0 | 26.5 | 89.2* | 104.4*
CC(=O)NC(c1ccccc1)c1cc([N+](=O)[O-])c2cccnc2c1O (configuration not stated) | 4.4 | 13.7 | 20.7 | 2.5 | -10.6 | 13.6
COc1cccc(C(Nc2ccccc2)c2ccc3ccc(C)nc3c2O)c1 (configuration not stated) | -5.0 | · | · | · | · | 66.3*
CN(C)CCCN(C(=O)/C=C/c1cccs1)c1nc2c(F)cccc2s1 | -6.1 | 54.1 | 55.7* | -3.5 | -18.3 | -23.4
Cc1ccccc1-c1ccc2c(c1)O[C@@H](CN(C)C(=O)Nc1ccc(F)cc1)[C@@H](C)CN([C@H](C)CO)S2(=O)=O | -12.3 | · | 11.5 | · | · | 1.0
CC(C)n1cnc2c(NCc3ccccc3)cc(N[C@H](C)CO)cc21 | · | 73.3* | · | -9.6 | 41.8 | ·
CC[N+]1(C)CCC(O)(/C=C/c2ccccc2)C(C(=O)/C=C/c2ccccc2)C1 (configuration not stated) | 7.6 | 66.5* | 24.1 | -2.8 | 98.9* | 67.5*
Cc1ccc(NC(=O)CCC(=O)N/N=C/c2ccc([N+](=O)[O-])o2)cc1C | -5.0 | 79.1* | 0.0 | -4.3 | · | 28.3
CCCCC(=O)NC(c1ccc(C(C)C)cc1)c1ccc2cccnc2c1O (configuration not stated) | 43.1 | 69.8* | 26.7 | 50.0* | 83.2 | 84.8*
Cc1cc(NC(=O)NC(=O)c2ccccc2NC(=O)CN(C)C)ccc1Oc1ncc(Br)cn1 | 58.0* | 1.8 | -2.3 | 1.7 | 4.1 | 26.3
COc1ccc(C)cc1Nc1n[n+](-c2ccccc2)c(-c2c(OC)ccc3ccccc23)s1 | 37.3 | 66.4* | 44.2 | 44.2* | 74.0 | 84.2*
COC(=O)C1=C(C)N(Cc2ccccc2)C(=NCc2ccccc2)N[C@H]1c1cccc(C(F)(F)F)c1 | · | 89.1* | · | 7.5 | 17.1 | ·
Cc1ccc(S(=O)(=O)/N=C2/C=C(Sc3ncn[nH]3)C(=O)c3ccccc32)cc1 | · | 91.3* | · | 64.0* | 98.5* | ·
CN(C)CCCN(C(=O)CCc1ccccc1)c1nc2c(F)cccc2s1 | · | -1.7 | 12.6 | 10.0 | 4.5 | ·
CO[C@@H]1CN(C)C(=O)c2cc(NS(=O)(=O)CC(F)(F)F)ccc2OC[C@H](C)N(CCC(F)(F)F)C[C@H]1C | 1.8 | · | 15.0 | · | · | -1.3
